Measured values published in PubChem BioAssay AID1159554 (Broad Institute, 2015).
The whole screen tested about 94,000 compounds, of which about 2,100 (2.2%) were called active. This excerpt belongs to a sample that is enriched for actives. Unmarked numbers belong to inactive results. No stated cut-off is given here; in the data, active means activity change below about -80%; inconclusive means no clear call, values can overlap the other calls; inactive means above that.

assay: Dd2 malaria parasite growth inhibition – SYBR Green fluorescence, single dose replicates, primary screen (AID 1159554); details: P. falciparum Dd2 growth, 72 h, at 10 µM, active compounds read low

For `C[C@H]1CN([C@@H](C)CO)C(=O)c2cccc(NC(=O)Nc3ccccc3)c2O[C@H]1CN(C)Cc1ccc(Oc2ccccc2)cc1`, which activity change is on record?
The activity change was -12%.

Which activity change does the source give for `CCCNC(=O)N1C[C@H](C)[C@@H](OC)CN(C)C(=O)c2ccc(NC(=O)CC)cc2OC[C@@H]1C` here?
Its activity change is 52.7%.

For `C/C=C/c1ccccc1[C@@H]1[C@@H](C#N)N(c2nc(CC)cs2)[C@@H]1CO`, which activity change is on record?
The activity change was -18.3%.

With `COc1ccc(S(=O)(=O)N2CCCCN3[C@@H](CO)[C@@H](c4ccc(C#CCC(C)C)cc4)[C@@H]3C2)cc1` as the compound, how does the activity change read?
Its activity change is -87.6% (active).

Which activity change does the source give for `O=C(Nc1cccc(Cl)c1)N[C@@H]1CC[C@@H](CCNC(=O)C2CCOCC2)O[C@@H]1CO` here?
The activity change was -0.665%.

With `C[C@@H]1CN([C@H](C)CO)C(=O)c2cc(NC(=O)Nc3ccccc3)ccc2O[C@@H](C)CCCCO[C@H]1CN(C)Cc1ccc(C(F)(F)F)cc1` as the compound, how does the activity change read?
Its activity change is -85.7% (active).

Which activity change does the source give for `CCNC(=O)C[C@@H]1CC[C@@H]2[C@@H](COc3ccc(NC(=O)c4cccc(C(F)(F)F)c4)cc3C(=O)N2C)O1` here?
The activity change was -22.5%.

With `CO[C@H]1CN(C)C(=O)c2cc(NC(=O)c3ccc4c(c3)OCO4)ccc2OC[C@@H](C)N(CCC(F)(F)F)C[C@H]1C` as the compound, how does the activity change read?
Its activity change is -12.7%.

Which activity change does the source give for `CC(C)NC(=O)N(C)C[C@@H]1OCCCC[C@@H](C)Oc2ccc(NC(=O)CCCN(C)C)cc2C(=O)N([C@@H](C)CO)C[C@@H]1C` here?
Its activity change is -5.33%.

With `COc1ccc(S(=O)(=O)N(C)C[C@H]2OCCCC[C@@H](C)Oc3ccc(NS(=O)(=O)c4ccc(C)cc4)cc3C(=O)N([C@@H](C)CO)C[C@@H]2C)cc1` as the compound, how does the activity change read?
The activity change was -36.4%.

For `O=C(NC1CCC1)[C@@H]1[C@@H](CO)[C@@H]2Cn3c(ccc(/C=C/c4ccccc4)c3=O)[C@@H]2N1Cc1ccncc1`, which activity change is on record?
Its activity change is -2.62%.

For `COc1cccc(NC(=O)C[C@H]2CC[C@@H]3[C@@H](COc4ccc(NC(=O)C5CCOCC5)cc4C(=O)N3C)O2)c1`, which activity change is on record?
The activity change was 15.2%.

For `C[C@H](CO)N1C[C@H](C)[C@@H](CN(C)C(=O)C2CC2)Oc2cc(C#CC3CC3)ccc2S1(=O)=O`, which activity change is on record?
Its activity change is -9.49%.

With `COc1ccc(-c2ccccc2[C@H]2[C@@H](CO)N(C(=O)C3CCC3)[C@H]2C#N)cc1` as the compound, how does the activity change read?
The activity change was 17.9%.

Which activity change does the source give for `C[C@H](CO)N1C[C@H](C)[C@H](CN(C)Cc2ccc(C(=O)Nc3ccccc3N)cc2)Oc2c(NC(=O)Nc3ccccc3)cccc2C1=O` here?
The activity change was -80.2% (active).

With `COCC(=O)N1CC2(C1)[C@H](c1ccc(-c3cccc(F)c3)cc1)[C@@H](CO)N2C(=O)COC` as the compound, how does the activity change read?
The activity change was 11.2%.

Which activity change does the source give for `C[C@@H]1CN([C@@H](C)CO)C(=O)c2cccc(NC(=O)CCCCCC(=O)Nc3ccccc3N)c2O[C@H]1CN(C)C(=O)Nc1ccccc1` here?
Its activity change is -53.7%.

For `C[C@@H]1CN([C@@H](C)CO)C(=O)c2cccc(NC(=O)Nc3ccc(F)cc3)c2O[C@H]1CN(C)C(=O)Nc1ccc(F)cc1`, which activity change is on record?
Its activity change is -7.48%.

Which activity change does the source give for `C[C@@H]1CCCCO[C@H](CN(C)C(=O)Nc2cccc3ccccc23)[C@@H](C)CN([C@H](C)CO)C(=O)c2cc(NC(=O)Nc3ccc4c(c3)OCO4)ccc2O1` here?
Its activity change is -49.2%.

Which activity change does the source give for `Cc1ccccc1S(=O)(=O)N1CC(=O)N2[C@H](CO)[C@H](c3ccc(C#CCN(C)C)cc3)[C@H]2C1` here?
The activity change was -1.17%.

For `O=C(C[C@@H]1CC[C@@H]2[C@H](COC[C@H](O)CN2S(=O)(=O)c2ccccc2F)O1)NCc1ccccc1F`, which activity change is on record?
The activity change was 0.606%.

With `C[C@@H]1CCCCO[C@@H](CN(C)C(=O)Nc2ccc(F)cc2)[C@H](C)CN([C@H](C)CO)C(=O)c2cc(NC(=O)Nc3cccc4ccccc34)ccc2O1` as the compound, how does the activity change read?
The activity change was -24.3%.

For `COc1ccc2c3c([nH]c2c1)[C@@H](CO)N(C(=O)c1ccc(F)cc1)CC31CCN(C(=O)Nc2ccc(F)cc2)CC1`, which activity change is on record?
Its activity change is -75.4%.

With `CC(=O)N1[C@H](CN(C)S(=O)(=O)c2ccccc2)[C@H](c2ccccc2)[C@@H]1CO` as the compound, how does the activity change read?
Its activity change is 4.68%.

For `C[C@H]1CN([C@@H](C)CO)C(=O)c2cccc(NC(=O)CCCCCC(=O)Nc3ccccc3N)c2O[C@@H]1CN(C)S(=O)(=O)c1cn(C)cn1`, which activity change is on record?
Its activity change is 22.6%.

For `C[C@@H]1CN([C@H](C)CO)C(=O)c2cccc(NC(=O)CCCCCC(=O)Nc3ccccc3N)c2O[C@H]1CN(C)Cc1ccc(Oc2ccccc2)cc1`, which activity change is on record?
Its activity change is -91.8% (active).

For `C/C=C/c1ccc([C@H]2[C@@H](CO)N(C(=O)NCCC)[C@H]2CN(C)C(C)=O)cc1`, which activity change is on record?
The activity change was 0.514%.

With `CCCN(C)C[C@@H]1OCCCC[C@@H](C)Oc2ccc(NC(=O)Nc3ccc(C(F)(F)F)cc3)cc2C(=O)N([C@H](C)CO)C[C@H]1C` as the compound, how does the activity change read?
The activity change was -75.7%.

With `C[C@@H]1CN([C@H](C)CO)C(=O)Cc2cc(NC(=O)Nc3ccc4c(c3)OCO4)ccc2O[C@@H]1CN(C)Cc1ccc(C(=O)Nc2ccccc2N)cc1` as the compound, how does the activity change read?
Its activity change is -76.5%.

With `CCC(=O)Nc1ccc2c(c1)OC[C@H](C)N(C(=O)Cc1cccnc1)C[C@@H](C)[C@@H](OC)CN(C)C2=O` as the compound, how does the activity change read?
Its activity change is 8.05%.

For `CC(C)C#Cc1ccc2c(c1)O[C@@H](CN(C)C(=O)C1CC1)[C@H](C)CN([C@H](C)CO)S2(=O)=O`, which activity change is on record?
Its activity change is -27.6%.

For `O=C(Nc1ccc(F)cc1)N[C@H]1CC[C@H](CCn2cc(C3(O)CCCC3)nn2)O[C@@H]1CO`, which activity change is on record?
The activity change was -25.8%.

With `CC(C)NC(=O)N(C)C[C@H]1OCCCC[C@@H](C)Oc2ccc(NC(=O)C3CCCCC3)cc2C(=O)N([C@H](C)CO)C[C@H]1C` as the compound, how does the activity change read?
Its activity change is -37.9%.

For `C[C@@H]1CN([C@@H](C)CO)S(=O)(=O)c2ccc(C#Cc3ccccc3)cc2O[C@@H]1CN(C)C(=O)Nc1ccccc1`, which activity change is on record?
Its activity change is -58.2%.

With `CCC(=O)N(C)C[C@H]1Oc2cc(/C=C/c3ccccc3)ccc2S(=O)(=O)N([C@H](C)CO)C[C@H]1C` as the compound, how does the activity change read?
Its activity change is -20.8%.

Which activity change does the source give for `O=C(Cc1ccncc1)N1C[C@@H]2N[C@H](C1)C2c1ccc(-c2ccc(F)cc2)cc1` (some centres undefined) here?
Its activity change is -75.3%.

Which activity change does the source give for `C[C@H]1CCCCO[C@@H](CN(C)C(=O)Nc2cccc3ccccc23)[C@@H](C)CN([C@@H](C)CO)C(=O)c2cc(NS(=O)(=O)c3ccc(Cl)cc3)ccc2O1` here?
Its activity change is -44.1%.

With `Cc1ccc(S(=O)(=O)Nc2ccc3c(c2)C(=O)N([C@H](C)CO)C[C@H](C)[C@H](CN(C)C(=O)Nc2ccc4c(c2)OCO4)OCCCC[C@@H](C)O3)cc1` as the compound, how does the activity change read?
The activity change was 4.19%.

For `C[C@@H]1CN([C@@H](C)CO)S(=O)(=O)c2ccc(C#Cc3ccccc3)cc2O[C@@H]1CN(C)C(=O)C1CC1`, which activity change is on record?
Its activity change is -82.5% (active).

Which activity change does the source give for `CCCNC(=O)N1C[C@H]2[C@@H](c3ccccc31)[C@@H](CO)N2C(=O)NCCC` here?
The activity change was -1.9%.

For `COc1ccc(NC(=O)Nc2ccc3c(c2)C(=O)N([C@@H](C)CO)C[C@H](C)[C@H](CN(C)S(=O)(=O)c2ccccc2)OCCCC[C@@H](C)O3)cc1`, which activity change is on record?
Its activity change is -87.4% (active).

With `C[C@H](CO)N1C[C@H](C)[C@@H](CN(C)C(=O)c2ccncc2)Oc2cc(C3=CCCCC3)ccc2S1(=O)=O` as the compound, how does the activity change read?
The activity change was -11.8%.

For `C[C@@H]1CN([C@@H](C)CO)C(=O)c2cc(NS(=O)(=O)c3ccccc3)ccc2O[C@@H]1CN(C)Cc1ccc(C(=O)Nc2ccccc2N)cc1`, which activity change is on record?
Its activity change is -83.2% (active).

For `CCC(=O)N1[C@@H](CO)[C@@H](c2ccccc2)C12CN(C(=O)c1cnccn1)C2`, which activity change is on record?
Its activity change is -2.84%.

With `C[C@@H]1CN([C@@H](C)CO)C(=O)Cc2cc(NC(=O)C3CCCCC3)ccc2O[C@@H]1CN(C)Cc1ccc(C(=O)Nc2ccccc2N)cc1` as the compound, how does the activity change read?
Its activity change is -83.7% (active).

For `COc1ccc2c3c(n(C)c2c1)[C@H](CO)N(Cc1ccccc1F)CC31CN(C(=O)C2CCC2)C1`, which activity change is on record?
The activity change was -14.5%.

For `CN1CCN(C(=O)C[C@H]2C[C@@H]3c4cc(NS(=O)(=O)c5ccc(F)cc5)ccc4O[C@@H]3[C@@H](CO)O2)CC1`, which activity change is on record?
Its activity change is -2.3%.

For `C[C@@H]1CCCCO[C@@H](CN(C)C(=O)NC2CCCCC2)[C@H](C)CN([C@@H](C)CO)C(=O)c2cc(NC(=O)Nc3ccc(F)cc3)ccc2O1`, which activity change is on record?
The activity change was 7.58%.

With `CCCNC(=O)[C@@H]1[C@@H](CO)[C@@H]2Cn3c(ccc(-c4cccc(OC)c4)c3=O)[C@H]1N2C(=O)NCCC` as the compound, how does the activity change read?
Its activity change is 8.98%.

For `CCCN(C)C[C@H]1OCCCC[C@H](C)Oc2ccc(NS(=O)(=O)c3ccc(C)cc3)cc2C(=O)N([C@@H](C)CO)C[C@H]1C`, which activity change is on record?
The activity change was -65.3%.

For `Cc1nc(N2[C@H](CO)[C@H](c3ccccc3)[C@H]2CNCC2CCC2)sc1C`, which activity change is on record?
Its activity change is -89.7% (active).

With `C[C@H]1CN([C@@H](C)CO)C(=O)Cc2cc(NS(=O)(=O)c3ccccc3)ccc2O[C@@H]1CN(C)Cc1ccc(C(=O)Nc2ccccc2N)cc1` as the compound, how does the activity change read?
The activity change was -81.4% (active).

Which activity change does the source give for `CCCNC(=O)N1CC2(CN(C(=O)C3CCCCC3)C2)c2c([nH]c3cc(OC)ccc23)[C@@H]1CO` here?
The activity change was -5.82%.

For `C[C@H](CO)N1C[C@H](C)[C@@H](CN(C)CC2CC2)Oc2ccc(NC(=O)Nc3ccccc3)cc2CC1=O`, which activity change is on record?
Its activity change is -83.5% (active).

For `OC[C@H]1[C@@H](c2ccc(/C=C/c3ccccc3)cc2)[C@H]2CN(Cc3cccnc3)CCCCN21`, which activity change is on record?
Its activity change is -61.1%.

With `O=C(C[C@@H]1C=C[C@H](NC(=O)Nc2ccccc2F)[C@@H](CO)O1)NCc1ccccc1` as the compound, how does the activity change read?
The activity change was -0.106%.
